The campaign covered roughly 420,000 compounds. About 50,000 (12%) were called active. Not shown: some 26% with an inconclusive outcome. The call rests on the fitted dose curve; in most records, active means well fitted inhibition curve with a large enough effect; inconclusive means small, poorly fitted or top-dose-only effect; inactive means flat fitted curve, though single readings scatter. Only a selection was taken, and actives are over-represented in it overall.
test: qHTS for Inhibitors of human tyrosyl-DNA phosphodiesterase 1 (TDP1): qHTS in cells in presence of CPT; settings: chicken DT40 Tdp1-/-;hTDP1 cells + 20 nM CPT, ATP luminescence, 48 h; series mostly up to 46.2 µM; activity change, negative = growth inhibition: at the top concentration; further: nearly all actives have a fitted effect of over 55% in size
Procedure, shortened: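 Chicken DT40 Tdp1-/- cells stably complemented with human TDP1 were seeded at 400 cells/well in medium containing 20 nM camptothecin, exposed to pin-transferred compounds, and grown at 37 °C for at least 48 hr. Viability was read as ATP luminescence.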
On the % scale 0 is the no-effect control and ±100 the full control effect; potency means the concentration at half of the fitted maximal effect.

| SMILES | activity change, negative = growth inhibition | Potency |
| --- | --- | --- |
| CCOc1ccc(NC(=O)CSc2ncnc3c2sc2ccccc23)cc1 | – | inactive |
| CCn1cc(C(=O)OCC(=O)Nc2cccc(C)c2)c(=O)c2ccc(C)nc21 | -10% (inactive) | – |
| COc1ccc(NC(=O)N2CCCC2C(=O)NCc2ccccc2Cl)cc1 (centres undefined) | -17.9% (inactive) | – |
| COc1ccccc1N1CCN(CCCNC(=O)c2cnn(-c3ccccc3Cl)c2C2CCN(C(=O)OC(C)(C)C)CC2)CC1 | – | 8.2 µM (active) |
| Cc1occc1-c1nnc(SCC(=O)NC2(C#N)CCCC2)n1C | -10.5% (inactive) | – |
| C/C(=N\NC(=O)c1ccoc1C)c1ccccc1O | – | 10.3 µM (active) |
| Cc1cc(Cl)ccc1OCc1nc(-c2ccncc2)no1 | -25.7% (inactive) | – |
| Cc1onc(C(=O)NN)c1-c1csc(COc2ccccc2)n1 | 7.79% (inactive) | – |
| CCCCOc1ccc(-c2nnc(-c3ccco3)o2)cc1 | -21.4% (inactive) | – |
| CCOC(=O)C1CCN(CCC(=O)Nc2cccc(C)c2)CC1 | -5.96% (inactive) | – |
| CCn1c(SCC(=O)NC2CC2)nnc1-c1ccccc1OC | 6.21% (inactive) | – |
| Cc1ccccc1NC(=O)CSC1=NCCN1 | – | inactive |
| CC1(C)CC(=O)C2=C(C1)Nc1cc(C(=O)c3ccccc3)ccc1NC2c1ccccn1 (centres undefined) | 4.03% (inactive) | – |
| O=C1OCC2=C1C(c1ccc(Cl)cc1)c1cc3c(cc1O2)OCO3 (centres undefined) | – | 29.1 µM (active) |
| COC(=O)CCc1sc(Nc2ccc(Br)cc2)nc1-c1ccc(OC)cc1 | – | 23.1 µM (active) |
| O=C(CC1C(=O)NCCN1Cc1ccc(-c2ccccc2)cc1)NCC1CCOCC1 (centres undefined) | 2.47% (inactive) | – |
| Cc1nn(-c2ccccc2)c2c1C(c1cccc([N+](=O)[O-])c1)N(c1ccccc1)C(=O)N2 (centres undefined) | -27% (inactive) | – |
| CNC(=S)N/N=C/c1ccc(OCc2ccccc2)c(Br)c1 | – | 9.2 µM (active) |
| CCCCn1c(N)c(N(CCC(C)C)C(=O)c2ccc(COc3ccccc3)o2)c(=O)[nH]c1=O | -4% (inactive) | – |
| COc1cc(OC)cc(-c2c(C#Cc3ccsc3)c3cc(-c4ccc(OC)cc4F)ccc3n2C)c1 | -8.28% (inactive) | – |
| O=C(N[C@@H](Cc1ccccc1)C(=O)OCc1ccccc1)c1nc[nH]c1C(=O)NC1CCNCC1 | 10.2% (inactive) | – |
| COc1ccc(N)cc1NC(=O)CN1CCOCC1 | -5.1% (inactive) | – |
| CCOC(=O)C1CCCN(C(=O)c2cccc(S(=O)(=O)N3CCOCC3)c2)C1 (centres undefined) | -26.6% (inactive) | – |
| O=C(COC(=O)c1ccc(F)c(S(=O)(=O)N2CCOCC2)c1)NCc1ccc2c(c1)OCO2 | -23% (inactive) | – |
| CN1CCN(C(=O)N2c3ccccc3CCc3ccccc32)CC1 | 18.3% (inactive) | – |

| SMILES | activity change, negative = growth inhibition | Potency |
| --- | --- | --- |
| CSc1ccccc1NC(=O)Cc1ccc(Br)cc1 | -16.6% (inactive) | – |
| CCOC(=O)C1CCN(C(=O)c2ccc3c(=O)n4nc(Nc5ccccc5CC)sc4nc3c2)CC1 | – | 13 µM (active) |
| COc1ccccc1CNC(=O)CCCn1c(=O)c2ccccc2n(CC(=O)Nc2ccc(C)cc2Cl)c1=O | – | 14.6 µM (active) |
| CCCC(O)(c1ccc(OC)cc1)C(CN(C)C)c1ccccc1 (centres undefined) | -2.36% (inactive) | – |
| CCN(CCCNC(=O)CSc1cc(=O)n(C)c2cc(Cl)ccc12)Cc1ccccc1 | -4.12% (inactive) | – |
| CCC(C)NCCOCCOc1ccc(Br)cc1C (centres undefined) | – | 14.6 µM (active) |
| CCSCc1nc(N)nc(NCCc2ccccc2)n1 | -6.97% (inactive) | – |
| C=CCn1c(SCC(=O)NCC2CCCO2)nc2sc(C)c(C)c2c1=O (centres undefined) | -25.8% (inactive) | – |
| COc1ccccc1OC(C)C(=O)Nc1ccc(S(=O)(=O)Nc2nccs2)cc1 (centres undefined) | 2.34% (inactive) | – |
| COc1ccc(Cl)cc1NC(=O)C1CC(=O)N(c2ccc(F)cc2)C1 (centres undefined) | -17.6% (inactive) | – |
| O=C(Nc1cccc(Cl)c1)c1cncn1-c1ccc(F)cc1 | -3.46% (inactive) | – |
| COc1ccc(OC)c(/C=N/NC(=O)c2ccc[n+](CC(=O)c3ccccc3)c2)c1 | -15.7% (inactive) | – |
| COc1ccccc1NC(=O)C1CCCN(c2cc(C)nc3ncnn23)C1 (centres undefined) | -28.8% (inactive) | – |
| CC[n+]1cc(C)ccc1/C=C/c1ccc(N(C)C)cc1 | – | 0.0291 µM (active) |
| Cc1cccc(-c2nnc(SC(C)C(=O)Nc3ccccc3)n2C)c1 (centres undefined) | -10.2% (inactive) | – |
| CC(C)N1CCc2c(sc(NC(=O)Cc3ccccc3)c2C#N)C1 | -3.65% (inactive) | – |
| Cc1ccc(-c2cnc(C(O)c3cccc(C)c3C)[nH]2)cc1 (centres undefined) | -25.5% (inactive) | – |
| CC(C)(Oc1ccc(Cl)cc1)C(=O)OCC(=O)NCCc1ccc(S(N)(=O)=O)cc1 | -16.8% (inactive) | – |
| Cc1cccc(NC(=O)c2cccc(S(=O)(=O)N3CCCC3)c2)n1 | -29.7% (inactive) | – |
| COCC(C)n1c(SCC(=O)NC2CCCCC2C)nc2ccccc2c1=O (centres undefined) | -14.7% (inactive) | – |
| COc1ccc(NC(=O)CCCNC(=O)Cn2cnc3sc4c(c3c2=O)CCCC4)cc1OC | 3.14% (inactive) | – |
| C[n+]1cccc(C(=O)O)c1 | -7.01% (inactive) | – |
| O=C(CSc1ccccc1)Nc1cc(Cl)ccc1Oc1ccccc1 | -9.91% (inactive) | – |
| O=C(CCN1Cc2ccccc2OC(c2ccccc2)C1)N[C@@H]1CS(=O)(=O)C[C@H]1O (some centres undefined) | 2.04% [at 9.04 µM] (inactive) | – |

Reference: PubChem BioAssay AID686979 (National Center for Advancing Translational Sciences (NCATS), 2013)
